Bioassay records (PubChem)
In the library only some 4.1% were active in any assay of this set; here they are far more common.
HEK293 cAMP ctrl – counter-screen for TSHR agonists: cAMP increase in parental HEK293 | Potency, µM (titrated, usually from 57.1 µM), for inactives: at the highest dose activation, most hits filed as activators | 2.5% of 73,000 active | parental HEK293 CNG cAMP sensor, membrane potential fluorescence; further: % of control where 0% means no effect; nearly all actives have a fitted effect of over 55% in size
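Parental HEK 293 cells stably expressing a modified CNG channel (no TSHR) report cAMP rise as membrane depolarization. Membrane potential dye with 100 uM RO 20-1724 was loaded for 60 min at room temperature, then compound added for 30 min; fluorescence read at 590 nm.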
GBA activity – human lysosomal glucosylceramidase modulation. P04062. purified enzyme, resorufin glucoside fluorescence (screen aimed at inhibitors), 20 min. Potency, µM. 1.1% of 48,000 active; in the data active means potency below about 15 µM; inconclusive means mostly about 16 µM to 33 µM;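 further: the screen sought inhibitors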
Target sequence (P04062 whole entry, looked up): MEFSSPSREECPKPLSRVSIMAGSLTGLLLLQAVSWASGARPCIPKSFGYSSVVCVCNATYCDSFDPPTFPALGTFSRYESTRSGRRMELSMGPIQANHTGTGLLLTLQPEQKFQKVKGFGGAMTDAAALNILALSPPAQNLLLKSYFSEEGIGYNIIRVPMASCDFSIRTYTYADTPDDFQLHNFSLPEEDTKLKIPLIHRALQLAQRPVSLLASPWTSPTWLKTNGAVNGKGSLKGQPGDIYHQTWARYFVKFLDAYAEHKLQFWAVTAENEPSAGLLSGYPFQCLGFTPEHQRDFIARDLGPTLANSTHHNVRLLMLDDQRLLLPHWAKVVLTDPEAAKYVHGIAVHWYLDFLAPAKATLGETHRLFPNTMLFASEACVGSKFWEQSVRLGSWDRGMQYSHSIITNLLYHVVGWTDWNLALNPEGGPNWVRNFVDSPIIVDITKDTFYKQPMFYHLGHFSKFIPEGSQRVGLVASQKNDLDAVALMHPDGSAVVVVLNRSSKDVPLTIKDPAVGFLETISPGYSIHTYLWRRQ
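Normal human glucocerebrosidase (0.2 nM final) was assayed with resorufin β-D-glucopyranoside (30 uM final) in 50mM citric acid/KH2PO4, 10mM sodium taurocholate, 0.01% tween-20, pH 5.9. Compounds were titrated; fluorescence (Ex 548, Em 600) read after 20 min at RT.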
USP2a inh – USP2a (human) protease inhibition | O75604 | USP2a enzymatic assay, qHTS inhibition | Potency, µM (doses to about 38.3 µM), inactives show at the top dose activity change, negative = inhibition, most hits filed as inhibitors | 0.1% of 60,000 active | AID 927; further: nearly all actives have a fitted effect of over 60% in size
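USP2 core (20nM final) preincubated 30 min RT with compound, then Ub-PLA2 20nM and NBD C6-HPC 20uM final added; buffer 20mM Tris-HCl pH 8.0, 2mM CaCl2. Fluorescence Ex 460/Em 535 read at 0 and 2.5 h; normalized to NEM.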
TSHR agonist – TSH receptor (human) agonism; 0.48% of 73,000 active; AID 926; Potency, µM (series often up to 57.1 µM), without a hit: top-dose activation, actives largely listed as activators; HEK293-CNG-TSHR cells (CNG channel as cAMP sensor), membrane potential dye, cAMP; P16473; active means well fitted activation curve with a large enough effect in the main read-out, with a control signal flat, not every such curve was filed as active; inconclusive means small, poorly fitted or top-dose-only effect, or a change in a side signal; inactive means no such curve, though single readings can be large or run the other way; % of control where 0% means no effect;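 further: the control signal comes from parental cells without the receptor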
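cAMP rise detected as CNG-channel membrane depolarization by fluorescent dye (emission 590 nm), 30 min after compound, following 60 min dye loading containing 100 uM RO 20-1724 at room temperature. Cells: TSHR/CNG HEK 293, with parental CNG HEK 293 as control.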
Bst PK mod – pyruvate kinase (B. stearothermophilus) modulation; AID 361; purified pyruvate kinase, luminescence ATP production; ribose 5-phosphate activator present at AC10; 1.2% of 51,000 active; Potency, µM; in the data active means potency below about 11 µM; inconclusive means mostly about 12 µM to 25 µM;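 the screen sought inhibitors and activators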;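 further: scaled between full activation by ribose 5 phosphate and full inhibition by luteolin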
Ub-GFP proteasome – ubiquitin-GFP accumulation via proteasome inhibition; Ubiquitin-GFP reporter cells, proteasome inhibition, GFP fluorescence; response scale: untreated = 0%, 10 µM MG-132 = 100%; Potency, µM (top dose mostly 45.9 µM), without a hit: at the top dose activation (GFP accumulation), usual class: activators; 67,000 tested, under 10 active; AID 526; active means well fitted activation curve with a large enough effect, not every such curve was filed as active; inconclusive means small, poorly fitted or top-dose-only effect, or another doubt; inactive means no such curve, though single readings can be large or run the other way
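Proteasome blockade was scored as a rise in GFP-expressing U2OS cells carrying a ubiquitin(G76V)-GFP construct, imaged after 4 hr compound treatment at 37 °C across a 46 uM–2.9 nM series.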
* hit, by the source's call; ? = inconclusive; / = no result given; [ ] = another dose, or the depositor's remark. Unless noted, the call rests on the fitted dose curve; in most records, active means well fitted curve in the direction sought with a large enough effect; inconclusive means small, poorly fitted or top-dose-only effect, or another doubt; inactive means no such curve, though single readings can be large; an effect the other way counts as inactive or inconclusive. Potency means the concentration at half of the fitted maximal effect.

SMILES | HEK293 cAMP ctrl | GBA activity | USP2a inh | TSHR agonist | Bst PK mod | Ub-GFP proteasome
COc1ccc(C(=O)N2CCC[C@@]3(CCN(Cc4ccc(C#N)cc4)C3)C2)cc1 | ? | / | 35.8% | ? | / | 0.3%
COc1cccc(-c2ccc3ncnc(Nc4ccccc4)c3c2)c1 | 20µM* | / | 186.4% | ? | / | 3.3%
COCCn1nnnc1C(c1ccccc1OC)N1CCN(c2ccccc2F)CC1 (centres undefined) | 7.94µM* | >76.9 | 23.6% | ? | >57 | 3.4%
CCCn1c(=O)c2ccccc2n2c(SCc3nc4ccccc4s3)nnc12 | ? | >76.9 | 36.7% | ? | / | -3.4%
CCC(c1nnnn1Cc1ccc2c(c1)OCO2)N1CCN(c2ccc(F)cc2)CC1 (centres undefined) | 15.8µM* | >76.9 | 37.9% | ? | >57 | 1.1%
COc1ncc2nc(-c3ccccc3)c(=O)n(CCC#N)c2n1 | -3.2% | / | 22.7% | -8.3% | / | 2.7%
COc1ccc(Cl)cc1NC(=O)CN(C(=O)c1ccco1)C1CCCCC1 | 3.98µM* | ? | 153.8% | ? | >57 | -6.5%
NCC1O[C@@H](OC2C(N)CC(N)C(O)C2O[C@@H]2OC(CO)C(O)C2O)C(N)C(O)C1O (some centres undefined) | / | / | -10.6% | / | / | /
Cc1nc2cnc(Oc3cccc(Cl)c3)nc2n(Cc2ccc(F)cc2)c1=O | 3.98µM* | / | 162.6% | ? | / | 4.0%
O=C(c1ccccc1)c1nnc(-c2ccccc2F)o1 | 4.2% | >76.9 | -3.3% | -1.8% | 8.49* | -3.4%
Nc1nc(CN2CCN(c3cccc(Cl)c3)CC2)nc(N2CCCc3ccccc32)n1 | 17.4% | 13.8* | 32.5% | / | >57 | -4.8%
Cc1ccc(NC(=O)c2ccccc2O)cc1 | 8.9% | >76.9 | -0.5% | -4.1% | 6.35* | -3.4%
COc1ccc(NC(=O)N2CC3(CCN(C(=O)c4ccc(OC)cc4)CC3)C2)cc1 | 15.7% | / | 47.5% | 4.9% | / | 0.5%
COc1cc(NC(=O)C2COc3ccccc3O2)c(OC)cc1Cl (centres undefined) | 15.8µM* | >76.9 | 2.9% | ? | >57 | 1.3%
O=c1c(O)c(-c2ccc(O)c(O)c2)oc2c(OC[C@H]3O[C@@H](O)[C@@H](O)[C@H](O)[C@@H]3O)c(O)cc(O)c12 | -1.1% | / | / | 10.2% | / | 2.1%
CCSc1sccc1C1C(C#N)=C(N)N(c2cccnc2)C2=C1C(=O)CCC2 (centres undefined) | 5.7% | >76.9 | 17.0% | -1.2% | >57 | -0.5%
COc1ccccc1Nc1nc(N)nc(CN2CCCCCC2)n1 | 10.0% | / | 12.2% | 4.3% | >57 | 8.5%
COCCN(C(=O)CCCC(=O)Nc1ccccn1)C(C(=O)NC1CCCCC1)c1ccc(C)cc1 (centres undefined) | 7.94µM* | >76.9 | 7.3% | ? | >57 | -7.2%
CCCOc1ccc(-c2nc(C#N)c(N3CCN(C)CC3)o2)cc1 | 23.6% | / | 36.8% | 20.3% | 7.26* | 1.7%
CCOc1ccc(OCCSc2nnnn2C2CCCCC2)cc1 | 20µM* | >76.9 | -5.0% | ? | >57 | 0.6%
CC(=O)N1CCN(c2ccc(NC(=O)c3ccccc3Br)cc2Cl)CC1 | -5.9% | 0.332* | 40.9% | 1.0% | >57 | 5.6%
O=C(c1cccc(F)c1)N1CCN(S(=O)(=O)c2ccccc2)CC1 | 4.5% | / | 4.5% | 5.7% | / | 0.0%
CC(=O)c1cccc(NC(=O)c2cc(-n3cnnc3)ccc2Cl)c1 | 2.4% | >76.9 | 7.4% | 1.8% | >57 | 10.0%
Cc1cc(C(=O)CSc2nnc(N)s2)c(C)n1CCc1ccc(Cl)cc1 | 25.1µM* | >76.9 | 13.0% | ? | >57 | 3.8%
CC1CN(S(=O)(=O)c2cn(C)c(=O)n(C)c2=O)CC(C)O1 (centres undefined) | 23.1% | / | / | 39.8µM* | / | 9.9%
CN(C)CCCSc1ccccc1NC(=O)/C=C\c1ccccc1 | 23.2% | / | / | 19.6% | / | -4.0%
CCCCOC(=O)CSc1nc2c(cc1C#N)C(=O)CC(C)(C)C2 | 20µM* | >76.9 | -20.6% | ? | >57 | -2.1%
c1ccc(-n2nnnc2SCc2cccc3nsnc23)cc1 | 20µM* | >76.9 | -12.2% | ? | >57 | 5.0%
Cc1ccc(-n2cc3c(=O)n(C)c(=O)n(C)c3c2)cc1C | -1.1% | >76.9 | 10.7% | -1.0% | 10* | 2.6%
